# Results from ChEMBL document CHEMBL3988442, “University of Dundee, Small-Polar-MMV Screening Library” (2021).
# The campaign covered roughly 66,000 compounds. About 960 (1.5%) showed an effect of 50% or more. The list comes from a sample in which strong results are over-represented; it also holds similar structures and randomly drawn compounds.
# System: Trypanosoma brucei
# Test: Trypanosoma brucei 72 hour study
# Format: functional, organism-based
# Set-up: scale not given: in the data most compounds retested in dose-response had high values
structure (smiles),measurement,setting,value
CC(C)n1ccnc1CN1CCCN(C(=O)c2cccnc2O)CC1,Percent Effect,"30 µM, 30.03 µM",-16.49%
CCS(=O)(=O)N1Cc2[nH]nc(COCc3cccnc3)c2C1.O=C(O)C(F)(F)F,Percent Effect,"30.3 µM, […]",-37.05%
CCC(=O)N1CC[C@H]2[C@H](C[C@@H](Cn3cccn3)N2c2nccs2)C1.O=C(O)C(F)(F)F.O=C(O)C(F)(F)F,Percent Effect,"30.3 µM, […]",-3.444%
CC(C)N1CC[C@H]2[C@H](C[C@@H](Cn3cccn3)N2c2nccs2)C1.O=C(O)C(F)(F)F.O=C(O)C(F)(F)F.O=C(O)C(F)(F)F,Percent Effect,"30.3 µM, […]",-34.12%
O=C(O)C(F)(F)F.O=C(O)C(F)(F)F.O=C(O)C(F)(F)F.c1cnn(C[C@@H]2C[C@@H]3CN(CC4CC4)CC[C@@H]3N2c2nccs2)c1,Percent Effect,"30.3 µM, […]",61.8%
CC(=O)N1CCC2(CC1)C(=O)N(CC1CCN(C)CC1)c1ccccc12.O=C(O)C(F)(F)F,Percent Effect,"30.3 µM, […]",-5.968%
CCNc1cc2c(nn1)CCN(C(=O)c1cc3cc(C)ccc3o1)C2,Percent Effect,10 µM,-11.72%
same,Percent Effect,"30.3 µM, […]",30.23%
CCNc1cc2c(nn1)CCN(C(=O)c1cc3ccccc3o1)C2,Percent Effect,10 µM,-51.84%
same,Percent Effect,"30.3 µM, […]",2.809%
CCNc1cc2c(nn1)CCN(C(=O)c1cc3nc(C)ccc3o1)C2,Percent Effect,"30 µM, 30.03 µM",62.84%
Cn1cc(CNC2CCc3c(ccc(=O)n3Cc3ccncc3)C2)cn1.O=C(O)C(F)(F)F.O=C(O)C(F)(F)F (stereo not drawn),Percent Effect,"30.3 µM, […]",3.089%
CCc1cc(N(C)Cc2ccnc(C)c2)n2nc(C)c(C)c2n1,Percent Effect,"30 µM, 30.03 µM",-13.68%
CCc1cc(N(C)Cc2ccno2)n2nc(C)c(C)c2n1,Percent Effect,"30 µM, 30.03 µM",69.73%
CCc1cc(N(C)Cc2ccncn2)n2nc(C)c(C)c2n1,Percent Effect,"30 µM, 30.03 µM",25.26%
CC(=O)N1CCCN(C(=O)c2ccc(=O)n(C)c2)c2ccccc21,Percent Effect,"30.3 µM, […]",-14.08%
Cn1cc(N2CC3(CCN(CC4CC4)CC3)OCC2=O)cn1.O=C(O)C(F)(F)F,Percent Effect,"30 µM, 30.03 µM",-14.55%
O=C(NCCC1=CCCCC1)c1n[nH]c2c1CCCC2,Percent Effect,"30.3 µM, […]",9.564%
Cc1cc(C(=O)N2CCN(C)CC2)nn1CC(=O)NCc1cccs1.Cl,Percent Effect,"30.3 µM, […]",4.887%
CN1CCc2c(C#N)c(NCC3CCCO3)n3cnnc3c2C1.Cl (stereo not drawn),Percent Effect,"30 µM, 30.03 µM",-22.69%
CC(NC(=O)CSCC(N)=O)c1ccccc1Oc1ccccc1 (stereo not drawn),Percent Effect,"30.3 µM, […]",5.896%
CN1[C@H](CN2CCCC2)C[C@@H]2CN(C(=O)c3cccn3C)CC[C@@H]21.O=C(O)C(F)(F)F.O=C(O)C(F)(F)F,Percent Effect,"30.3 µM, […]",14%
O=S(=O)(Nc1cnn(C2CCOCC2)c1)c1ccc(F)c(F)c1,Percent Effect,"30 µM, 30.03 µM",51.53%
O=C(O)c1cc(S(=O)(=O)Nc2cnn(C3CCOCC3)c2)ccc1F,Percent Effect,"30 µM, 30.03 µM",-3.686%
Cc1ccc(S(=O)(=O)Nc2cnn(C3CCOCC3)c2)cc1C,Percent Effect,"30 µM, 30.03 µM",-12.07%
CC(C)CS(=O)(=O)N1CCC2(CN(c3ccsc3)C(=O)CN2C)C1.O=C(O)C(F)(F)F (stereo not drawn),Percent Effect,"30 µM, 30.03 µM",-44.48%
CC(=O)Nc1ccc(-c2ccccc2NC(=O)CN)cc1,Percent Effect,"30 µM, 30.03 µM",-52.76%
O=C(CCn1ccccc1=O)Nc1ccc(C(=O)O)cc1,Percent Effect,"30 µM, 30.03 µM",4.206%
Cl.NCCC(=O)Nc1ccc(-c2ccccc2)cc1,Percent Effect,"30.3 µM, […]",22.23%
same,Percent Effect,"10 mM, 10 mM as filed; unlikely as a test dose",97.12%
O=C(O)C(F)(F)F.O=C([C@H]1C[C@H]2OCC[C@H]2N(CC2CC2)C1)N1CCCCO1,Percent Effect,"30.3 µM, […]",-275.5%
O=C(O)C(F)(F)F.O=C1COC2(CCN(Cc3ccsc3)CC2)CN1,Percent Effect,"30 µM, 30.03 µM",-11.85%
CS(=O)(=O)NCC1CCCN(Cc2ccccc2F)C1 (stereo not drawn),Percent Effect,"30 µM, 30.03 µM",-12.86%
COC1CCN(C(=O)C2CCCC2)CC(=O)N(C)c2ccccc21 (stereo not drawn),Percent Effect,"30.3 µM, […]",-34.54%
COC1CCN(C(=O)Nc2ccccc2)CC(=O)N(C)c2ccccc21 (stereo not drawn),Percent Effect,"30.3 µM, […]",83.76%
COC1CN(C(=O)Nc2ccccc2)CCC(=O)N(C)c2ccccc21 (stereo not drawn),Percent Effect,"30.3 µM, […]",-31.75%
COCCOc1cccc(CNCc2c(C)nn(C)c2N(C)C)c1,Percent Effect,10 µM,-49.16%
Cc1nc(C)n(CC2CCCN(c3ncnc4ccccc34)C2)n1 (stereo not drawn),Percent Effect,"30.3 µM, […]",12.87%
Cc1nc(C)n(CC2CCCN(c3ncnc4[nH]ccc34)C2)n1 (stereo not drawn),Percent Effect,"30 µM, 30.03 µM",50.76%
Cc1nc(C)n(CC2CN(c3ncnc4[nH]ccc34)CCO2)n1 (stereo not drawn),Percent Effect,"30 µM, 30.03 µM",20.56%
CC(C)NC(=O)[C@@]12CCO[C@@H]1CCN(Cc1ccco1)C2.O=C(O)C(F)(F)F,Percent Effect,"30.3 µM, […]",-46.6%
COc1cc(C)c(-c2ccc(F)c3c2OC(CN)C3)cc1C (stereo not drawn),Percent Effect,"30 µM, 30.03 µM",-14.37%
CCN1CCn2c(C)cnc2C12CCN(C(=O)N(C)C)CC2.O=C(O)C(F)(F)F.O=C(O)C(F)(F)F,Percent Effect,"30.3 µM, […]",-17.98%
Cc1cc(C)n(CC2CCCN2Cc2ncc(C(C)(C)C)o2)n1 (stereo not drawn),Percent Effect,"30.3 µM, […]",1.727%
same,Percent Effect,"10 mM, 10 mM as filed; unlikely as a test dose",-8.311%
Cc1nc(C)n(CC2CCCCN2Cc2ncc(C(C)(C)C)o2)n1 (stereo not drawn),Percent Effect,"30 µM, 30.03 µM",13.64%
CC(C)(C)c1cnc(CN2CCC[C@H]2CO)o1,Percent Effect,"30 µM, 30.03 µM",19.26%
CC(C)(C)c1cnc(CN2CCCCC2Cn2cccn2)o1 (stereo not drawn),Percent Effect,"30.3 µM, […]",-24.92%
same,Percent Effect,"10 mM, 10 mM as filed; unlikely as a test dose",-80.62%
Cc1nc(C)n(CC2CCCN2Cc2ncc(C(C)(C)C)o2)n1 (stereo not drawn),Percent Effect,"30.3 µM, […]",101.7%
same,Percent Effect,"10 mM, 10 mM as filed; unlikely as a test dose",-27.43%
CCC1CCCCN1Cc1ncc(C(C)(C)C)o1 (stereo not drawn),Percent Effect,"30.3 µM, […]",100.3%
same,Percent Effect,"10 mM, 10 mM as filed; unlikely as a test dose",-33.47%
